# About 11,000 (3.1%) of roughly 360,000 compounds were called active. About 4% were inconclusive and are not listed. Shown is part of a subset that was picked to be rich in actives. Values without a mark were called inactive. The call rests on the fitted dose curve; in most records, active means well fitted inhibition curve with a large enough effect; inconclusive means small, poorly fitted or top-dose-only effect; inactive means no such curve, though single readings can be large or run the other way.
# Target: Schistosoma mansoni thioredoxin glutathione reductase (TGR) (UniProt Q962Y6)
# Experiment: qHTS Assay for the Inhibitors of Schistosoma Mansoni Peroxiredoxins; further: nearly all actives have a fitted effect of over 60% in size
# Conditions: purified TGR, DTNB reduction, TNB absorbance 405 nm; series mostly up to 114 µM; activity change, negative = inhibition: at the top concentration
# How it was run: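 Kinetic colorimetric format: TGR-catalysed, NADPH-driven DTNB reduction monitored via TNB absorbance. Enzyme dispensed at 20 nM; compound exposure 15 min at room temperature before reaction start.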
# On the % scale 0 is the no-effect control and ±100 the full control effect; potency means the concentration at half of the fitted maximal effect.
Structure (SMILES),"activity change, negative = inhibition",Potency
CCc1cc2c(cc3c(=O)n(CC(=O)NCc4cccc(Cl)c4)nc(CC)n32)s1,4.93% (inactive),
Cc1nn(CC(=O)O)c(=O)c2cc3cc(F)ccc3n12,4.83% (inactive),
CC1=C(C)C(=O)OC(C(C)C2CCC3C4CC=C5CC(OC6OC(COC7OC(CO)C(O)C(O)C7O)C(O)C(O)C6O)CC(O)C5(C)C4CCC23C)C1 (stereo not given),-24.4% (inactive),
CCC1(C)CC(=O)c2c(ccc3oc(C(=O)Nc4ccc(C(C)=O)cc4)c(C)c23)O1 (stereo not given),6.5% (inactive),
O=C(Nc1ccc(S(=O)(=O)Nc2ncccn2)cc1)c1cncc(Br)c1,3.58% (inactive),
COc1ccc(/C=C(\C#N)c2c[nH]c3ccccc23)cc1,,14.1 µM (active)
Fc1ccc(N2CCN(Cc3ccc4c(c3)OCO4)CC2)cc1,8.45% [at 11.4 µM] (inactive),
CCC(=O)N1CCc2cc(Br)cc(S(=O)(=O)NCc3ccc(Cl)cc3)c21,1.1% (inactive),
O=C(Nc1ccc(F)cc1)C1CCN(C(=O)c2ccc([N+](=O)[O-])cc2)CC1,3.63% (inactive),
COc1ccc(-c2nc3sc(CCNC(=O)C(C)(C)C)c(C)n3n2)cc1,-1.4% (inactive),
COC(=O)COc1cc(C)cc2oc(=O)c3c(c12)CCCC3,-5.38% (inactive),
Cc1ccc(-c2nc(CS(=O)(=O)CC(=O)NCc3ccccc3Cl)c(C)o2)cc1,-12.7% (inactive),
O=c1cc(CO)oc(C(Nc2cccc([N+](=O)[O-])c2)c2ccccn2)c1O (stereo not given),,50.1 µM (active)
O=C(CSc1nc(Nc2ccc(F)c(F)c2)c2ccccc2n1)c1ccc(Cl)cc1,-0.95% (inactive),
C=C(C)C(=O)O[C@H]1C/C(C)=C\C(=O)/C=C(\C)[C@H](O)[C@@H]2OC(=O)C(=C)[C@@H]21,,3.55 µM (active)
Cc1ccc(CNC(=O)c2c(O)nc3c(C)cccn3c2=O)cc1,1.88% (inactive),
CCCCn1c(SCc2ncc(-c3ccccc3)o2)nc2cc(S(N)(=O)=O)ccc21,,20 µM (active)
O=C(O)CCn1cc(/C=C/C(=O)c2ccc(Cl)cc2)c(-c2cccc(Br)c2)n1,8.71% (inactive),
Brc1cc(/C=N/n2cnnc2)oc1Br,-8.99% (inactive),
CCOc1cccc(CC(=O)N2CCc3c([nH]c4ccccc34)C2c2ccc(OC)cc2)c1OCC (stereo not given),9.6% (inactive),
Cn1c(C(=O)Nc2cccc(C(F)(F)F)c2)cc2c(=O)n3ccccc3nc21,-5.71% (inactive),
COc1ccc(CCNC(=O)C(=O)NCc2ccccc2C)cc1OC,-2.9% (inactive),
CCC(CC)c1nn2cc(-c3ccccc3)nc2s1,12.9% (inactive),
N=C1C(c2nc3ccccc3[nH]2)=C(O)CN1NC(=O)c1c[nH]c2ccccc12,-7.22% (inactive),
Cc1nc(-c2ccccc2)sc1C(=O)/C=C/N(C)C,-15.3% (inactive),

Structure (SMILES),"activity change, negative = inhibition",Potency
N#CC1=C(N)Oc2c(c(=O)oc3ccccc23)C1c1ccccc1OC(=O)c1cccs1 (stereo not given),-28.1% (inactive),
Cc1ccc(Cl)cc1NC(=O)/C(C#N)=C\c1cn(Cc2ccc(F)cc2)c2ccccc12,-1.54% (inactive),
O=C(Nc1ccc(N2CCCC2=O)cc1)c1cncc(Br)c1,-7.27% (inactive),
COC(=O)C1=C(O)/C(=C/c2ccc(OCC(=O)Nc3ccccc3)cc2)N=C1C,58.6% (inactive),
C/C(=C\c1ccccc1)C1NC(=O)c2c(sc3c2CCCC3)N1 (stereo not given),-10.9% (inactive),
CCOC(=O)N1CCC(NC(=O)c2cnn(-c3cccc(C)c3)c2C2CCN(C(=O)OC(C)(C)C)CC2)CC1,-12.9% (inactive),
Cc1ccc(S(=O)(=O)N2CCN(S(=O)(=O)N3CCOCC3)CC2)cc1,0.025% (inactive),
CCc1cccc(NC(=O)CN(c2ccc(C)c(C)c2)S(=O)(=O)c2ccsc2C(=O)OC)c1,7.42% (inactive),
N#Cc1ccccc1Cn1cnc2nc3c(cc2c1=O)CCCC3,-3.23% (inactive),
COc1ccc(CNc2nc(-c3ccccc3)nn2C(=O)c2ccccc2OC)cc1,21.4% (inactive),
Cc1c(Cl)cccc1NC(=O)NCc1ccc(C)n1C,,35.5 µM (active)
N#CC1=C(N)Oc2c(sc3ccccc23)C1c1ccco1 (stereo not given),,31.6 µM (active)
CCN1C(=O)[C@H]2[C@@H](c3ccc(-c4ccc(F)cc4)cc3)N[C@@](Cc3ccccc3)(C(=O)OC)[C@H]2C1=O,-34.4% (inactive),
CCOc1ccc(N(C)S(=O)(=O)c2cc(-c3cnc(C)o3)ccc2OC)cc1,-9.5% (inactive),
O=C(NCCCN1CCOCC1)c1ccc([N+](=O)[O-])cc1[N+](=O)[O-],0.872% (inactive),
COc1ccc(S(=O)(=O)n2nc(C)c(S(=O)(=O)N3CCCCCC3)c2C)cc1,0.8% (inactive),
CCOCCCNC(=S)Nc1ccc2nc(N3CCN(CC)CC3)cc(C)c2c1,,50.1 µM (active)
O=C(/C=C/c1ccco1)Nc1cccc(-c2nc3ccccc3[nH]2)c1,,14.1 µM (active)
Cc1ccc(NS(=O)(=O)c2ccc3c(c2)n(C)c(=O)c(=O)n3C)c(C)c1,4.57% (inactive),
CCCCN=C1N/C(=C\c2ccco2)C(=O)N1c1ccccc1,,20 µM (active)
COc1ccccc1C(=O)Nc1ccc(OCc2nnc3c4ccccc4c(C)nn23)cc1,-1.05% (inactive),
O=C(NCCCN1CCOCC1)c1ccc2c(c1)N(Cc1cccc(F)c1)C(=O)c1ccccc1S2,,22.4 µM (active)
CC1CCC(NS(=O)(=O)c2ccc3c(c2)n(C)c(=O)c(=O)n3C)CC1 (stereo not given),6.06% (inactive),
CCOC(=O)C1=C(O)/C(=C/c2cc(C)n(-c3ccccc3)c2C)N=C1C,,28.2 µM (active)
CCS(=O)(=O)c1cc([N+](=O)[O-])c(Sc2ccccc2N)s1,,20 µM (active)

# Reference: PubChem BioAssay AID485364 (National Center for Advancing Translational Sciences (NCATS), 2010)
